The source made the active and inactive calls.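 The calls were made as follows: active = inhibition over a set limit, the all-compound mean plus 3 SD, in both replicate runs; inconclusive = over that limit in just one replicate run; inactive = at or under that limit in both runs.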

The nature of the test: RAM pathway blockade in budding yeast – dse1pr::URA3 reporter, 5-FOA selection, pilot screen (AID 869).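 Also: 0% = DMSO wells with no growth and 100% = 10 µM 1-NA-PP1 with full growth; RAM network block rescues cells from 5-FOA so hits raise OD615 growth.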 The following applies: S. cerevisiae dse1pr::URA3 5-FOA growth, OD615, 2 d; at 10 µM; hits give high values; strain carries analog-sensitive mutant Cbk1 kinase.
The inhibition is the relative decrease from the control value, in per cent. As to `COc1ccc(C2C(C(=O)NCC3CCCO3)c3cc(OC)c(OC)cc3C(=O)N2C)cc1OC` (stereo unspecified), the inhibition was 1.46% (inactive).
In the case of `Cc1ccccc1CSc1nnc(-c2ccco2)n1Cc1ccco1` it was 0.145% (inactive).
On to `Cc1nc(CNS(=O)(=O)c2ccccc2F)cs1`, for which the inhibition was 0.335% (inactive).
In the case of `CC1CC(C(O)c2ccccn2)C(=O)C(C(O)c2ccccn2)C1` (stereo unspecified), the inhibition was 0.35% (inactive).
For `CCCC(c1c(C)n(C)n(-c2ccccc2)c1=O)c1c(C)n(C)n(-c2ccccc2)c1=O` the value was 1.16% (inactive); for `CS(=O)(=O)N(Cc1ccc(C(=O)NCc2ccco2)cc1)c1ccccc1`, -0.1% (inactive).
In the case of `CC(C)Cc1cc(C(=O)Nc2cc(Cl)ccc2Cl)no1` it was 3.71% (inactive); in that of `Cc1cc(F)ccc1S(=O)(=O)Nc1c(C)n(C)n(-c2ccccc2)c1=O`, 0.205% (inactive).
In the case of `Cc1onc(-c2ccccc2)c1C(=O)Nc1cccc(C#N)c1` it was 2.92% (inactive); in that of `O=C(c1ccccc1)c1ccc(OC(=O)N2CCOCC2)cc1`, 1.49% (inactive); in that of `COC(=O)CN1C(=O)CC(C)(C)Sc2ccccc21`, 2.17% (inactive).
Consider `Cc1cc(C)cc(N(CC(=O)NCc2ccco2)S(=O)(=O)c2c(C)noc2C)c1`, for which the inhibition was 2.42% (inactive).
For `COc1ccc(C)cc1NC(=O)CSc1nnc(-c2ccc(OC)c(OC)c2)n1N` the value was 0.235% (inactive); for `Cn1c(=O)oc2cc(S(=O)(=O)N3CCCc4ccccc43)ccc21`, 1.96% (inactive).
In the case of `CC(C)(C)NC(=O)c1ccc(NC(=O)C2COc3ccccc3O2)cc1` (stereo unspecified) it was 1.9% (inactive); in that of `CC1CCCC(C)N1c1nnc(N)s1` (stereo unspecified), 0.385% (inactive).

The values above are taken from PubChem BioAssay.
